Results on 93 compounds are retold here after PubChem BioAssay AID1531 (NMMLSC, 2009).

Among all 290,000 compounds or so, about 3,300 (1.1%) were called active. Rule as the data show it: active = binding response below about 67% or above about 130%; inconclusive = no clear call, values can overlap the other calls; inactive = in between. The entries come from a sample that favours actives as a whole.

This assay addresses Mitogen-activated protein kinase kinase kinase 2 (Homo sapiens) (UniProt Q9Y2U5). As to the kind of experiment: wildtype MEKK2 PB1-MEK5 interaction, increase or decrease – biochemical, multiplex bead flow cytometry, Alexa488-MEK5, primary screen (AID 1531). The settings on record: Alexa488-MEK5 binding to MEKK2 WT, at 10 µM, actives lie on both sides. Background: In flow cytometry, cells or beads pass a laser one at a time.
Turning to `C=CCNc1nc(N)c([N+](=O)[O-])c(NC2CCCCC2)n1`, the binding response (% of control) is 100% (inactive). Then `COc1ccc(CCNS(=O)(=O)c2cc3c(cc2C)NC(=O)CO3)cc1OC`, with 98% (inactive); and `CCCC1=Nc2cc(C(=O)NCCN3CCCC3)ccc2Sc2ccccc21`, with 142% (active); and `CCCNC(=O)NCc1ccc(N2CCCC2=O)cc1`, with 98% (inactive).

Turning to `Cc1ccc(N2C(=O)CC(N3CCSCC3)C2=O)c(C)c1` (stereo not drawn), the binding response (% of control) was 62% [inhibitor] (active). On to `Cc1ccc(NC(=S)N(CCN2CCCCC2)Cc2ccco2)cc1C`, for which the binding response (% of control) was 97% (inactive). Then `C(=N\N1CCN(c2ccccn2)CC1)/C1=C(N2CCOCC2)C(=C/c2ccccc2)/CC1`, with 104% (inactive).

Take `COc1cc(Br)c(-c2sc(Nc3ccccc3)n[n+]2-c2ccccc2)cc1OC`: the binding response (% of control) was 152% (active). For `O=C(CN1CCCCCC1)Nc1ccc(S(=O)(=O)N2CCCCC2)cc1` the value was 100% (inactive); for `Cc1cccc(C)c1OCC(O)CN1CCCCC1` (stereo not drawn), 94% (inactive). For the compound `COc1cccc(CNCCc2c[nH]c3ccccc23)c1OCc1ccccc1F`, the binding response (% of control) is 159% (active). For `CCc1cccc(C)c1NS(=O)(=O)c1c(C)nc2sccn2c1=O` the value was 101% (inactive). Then `Cc1ccc(OCC(O)CN2CCN(CC(O)COc3ccc(C)cc3Cl)CC2)c(Cl)c1` (stereo not drawn), with 134% (active).

With `Cc1ccc(CN(C)CC(=O)Nc2cccc([N+](=O)[O-])c2)o1`, the binding response (% of control) is 83% (inactive). Then `COC(C[C@@H](O)C[C@@H](O)[C@H](C)OCc1ccccc1)OC`, with 97% (inactive); and `CCN(CC)CCN(C(=O)c1ccc(S(=O)(=O)N2CCOCC2)cc1)c1nc2cc3c(cc2s1)OCCO3`, with 115% (inactive). For the compound `CC(C)(c1ccccc1)c1ccc(OCCN2CCCC2)cc1`, the binding response (% of control) was 119% (inactive). For the compound `CN1C(=O)C2(OCCCO2)c2cc(Cl)ccc21`, the binding response (% of control) is 109% (inactive). In the case of `C=CCN1C=C2C(=O)C(C)(OC(=O)CCc3ccccc3)C(=O)C=C2C=C1c1ccc(C#N)cc1` (stereo not drawn), the binding response (% of control) is 142% (active).

As for `C/C(=N\NC(=O)C1(C)CC1(Br)Br)c1ccc(C)cc1C` (stereo not drawn), the binding response (% of control) is 98% (inactive). For `CN1C(=O)/C(=C/c2ccc(C(=O)NC3CCCC3)cc2)Oc2ccccc21` the value was 99% (inactive). For `COc1ccc(N2CCN(CCNC(=O)Nc3cc(Cl)ccc3Cl)CC2)cc1` the value was 113% (inactive); for `COC(C[C@@H]1O[C@@H]1C(=O)[C@@H](C)OCc1ccccc1)OC`, 97% (inactive); for `O=C(NCC1CC1)c1onc(CSc2ccccc2)c1C(=O)NCC1CC1`, 95% (inactive). Then `COc1cccc(Nc2ncccc2C(=O)O)c1`, with 4% [inhibitor] (active); and `COc1ccc(Cl)cc1-n1c(=S)sc2c(=O)n(-c3ccc(F)cc3)c(SCC(=O)O)nc21`, with 101% (inactive); and `CCOC(=O)c1c(-c2ccc(-c3ccccc3)cc2)csc1NC(=O)CCC(=O)O`, with 97% (inactive).

For `C/C=C/C(=O)OCc1csc(CC(=O)Nc2ccccc2C)n1`, the binding response (% of control) is 94% (inactive). For `COc1ccc(OCCCCN2CCC(C)CC2)cc1` the value was 106% (inactive).

In the case of `Cc1cc(C)cc(OCC(=O)NCc2cc(C)nc3ccccc23)c1`, the binding response (% of control) was 103% (inactive).

For the compound `O=C(Nc1ccc(Cl)cc1)OCc1cc(-c2ccccc2)on1`, the binding response (% of control) is 112% (inactive).

Consider `O=C(CC1NCCNC1=O)Nc1cc(Cl)cc(Cl)c1` (stereo not drawn), for which the binding response (% of control) is 108% (inactive). For `CC1(C)CC[C@]2(C(=O)O)CC[C@]3(C)C(=CCC4[C@@]5(C)CC[C@H](O)C(C)(C)C5[C@H](O)C[C@]43C)[C@@H]2C1` (stereo partly drawn) the value was 100% (inactive).

Consider `CCC1=NN2C(=N)/C(=C/c3cc(C)n(-c4ccccc4)c3C)C(=O)N=C2S1`, for which the binding response (% of control) is 98% (inactive).

Consider `COC(=O)CCCC1=CC2=CC(=O)C(C)(OC(=O)c3cccs3)C(=O)C2=CN1CC1CC1` (stereo not drawn), for which the binding response (% of control) was 87% (inactive). For `Nc1ccn(C2CC(O)C(CO)O2)c(=O)n1` (stereo not drawn) the value was 105% (inactive).

Take `COc1ccc(-c2[nH]ncc2CN(C)Cc2c(C)n[nH]c2C)c(OC)c1`: the binding response (% of control) was -2% [inhibitor] (active).

Take `Cc1ccc(S(=O)(=O)NC2CCCCCC2)cc1C(N)=O`: the binding response (% of control) was 99% (inactive).

On to `Cc1cc(C)c(NC(=O)c2oc3ccccc3c2COc2ccccc2)c(C)c1`, for which the binding response (% of control) is 100% (inactive).

For `COc1ccc(CCn2c(NCCCN3CCOCC3)nc3c2c(=O)[nH]c(=O)n3C)cc1`, the binding response (% of control) is 103% (inactive).

Take `Cc1ccc(NC(=S)N(CCCN2CCC(C)CC2)Cc2ccco2)cc1`: the binding response (% of control) is 107% (inactive). Then `CC(C)C[C@H](NC(=O)C1CCC(CNC(=O)[C@@H]2CCCN2C(=O)OC(C)(C)C)CC1)C(=O)O` (stereo partly drawn), with 103% (inactive); and `COCCNC(=O)CN(Cc1ccco1)C(=O)CCC(=O)Nc1nccs1`, with 103% (inactive); and `COCCCNC(=O)[C@H]1N2C(=O)c3ccccc3C2SC1(C)C` (stereo partly drawn), with 103% (inactive). Then `CCOC(=O)c1ccc(N2C(=O)CC(N3CCC(C(=O)OCC)CC3)C2=O)cc1` (stereo not drawn), with 105% (inactive); and `COc1ccc(-c2[nH]ncc2CN(C)Cc2cccnc2)c(F)c1`, with 102% (inactive); and `Cc1cc(C)n(CC(O)COc2ccc(C(C)(C)C)cc2)n1` (stereo not drawn), with 107% (inactive). For the compound `Cc1cc(C(=O)NCCCc2ccccc2)no1`, the binding response (% of control) was 99% (inactive). On to `O=C(Cc1c(F)cccc1Cl)N1CCN(C(=O)c2ccco2)CC1`, for which the binding response (% of control) was 99% (inactive). Then `CC(=O)c1cc(CN2CCC(C(=O)Nc3cccc(-c4cscn4)c3)CC2)cs1`, with 116% (inactive). Take `CCOc1cc(C2C(C(=O)c3ccco3)=C(O)C(=O)N2Cc2ccccc2)ccc1O` (stereo not drawn): the binding response (% of control) was 93% (inactive). For `CCCCN(CCCC)CCCNC(=O)CN1C(=O)COc2ccc(S(=O)(=O)N3CCC(C)CC3)cc21` the value was 96% (inactive); for `C#CCOCCOCCOCCNc1nc(N2CCN(C(=O)C([C@@H](C)CC)n3cc(C(N)COC(=O)C(F)(F)F)nn3)CC2)nc(N2CCN(C(=O)[C@H](CCCCN)n3cc(C(N)CC(C)C)nn3)CC2)n1` (stereo partly drawn), 241% (active); for `Cc1ccc(CNS(=O)(=O)c2ccc3c(c2)N(C)CCO3)cc1`, 94% (inactive). For `O=C(NCc1ccccn1)c1cc(Br)ccc1Cl` the value was 106% (inactive); for `Cc1cc(OCC(=O)Nc2c(C)n(C)n(-c3ccccc3)c2=O)ccc1[N+](=O)[O-]`, 97% (inactive). Then `COC(=O)C(C)n1cnc2c(nnn2-c2ccc(F)cc2)c1=O` (stereo not drawn), with 94% (inactive); and `CCC1CCCCN1CCCNC(=O)Cn1nc(-c2ccccc2)ccc1=O` (stereo not drawn), with 108% (inactive); and `CC(C)(C)NC(=O)Cn1cnc([N+](=O)[O-])n1`, with 2% [inhibitor] (active).

With `Cc1onc(-c2ccccc2Cl)c1C(=O)NCCn1ccc2ccccc21`, the binding response (% of control) was 98% (inactive). Then `COc1ccc(N2CCN(C(=S)Nc3ccc(S(N)(=O)=O)cc3)CC2)cc1`, with -9% (active); and `Cc1c(CCOC(=O)c2cc([N+](=O)[O-])ccc2Cl)sc[n+]1CCCCS(=O)(=O)[O-]`, with 97% (inactive). Then `Cc1ccc(C(C)C)cc1OCC(=O)Nc1ccccc1N1CCCC1`, with 100% (inactive). As for `CN(CCc1ccccc1)c1ccc([N+](=O)[O-])cn1`, the binding response (% of control) is 102% (inactive). For `COc1cccc(CN(C)CC(O)COC(c2ccccc2)c2ccccc2C)c1` (stereo not drawn) the value was 150% (active); for `COc1ccccc1CC(=O)NCCc1c[nH]c2ccccc12`, 101% (inactive). Then `O=C(CCN1CCc2ccccc2C(O)(c2ccccc2)C1)c1ccc2c(c1)OCCO2` (stereo not drawn), with 103% (inactive). For `Cc1cn(COC/C=C/c2ccccc2)c(=O)[nH]c1=O` the value was -7% [inhibitor] (active); for `O=C(NCCc1ccc(Cl)cc1)C1CC(=O)N(C2CCCCC2)C1` (stereo not drawn), 98% (inactive).

Consider `CCC(C)Sc1nc2c(c(=O)[nH]c(=O)n2C)n1CC(O)COc1cccc2ccccc12` (stereo not drawn), for which the binding response (% of control) is 107% (inactive). For `COc1ccccc1C1=CC(=O)CCC1` the value was 98% (inactive); for `Cc1ccccc1OCC(O)CN1CCN(c2ccccn2)CC1` (stereo not drawn), 99% (inactive); for `COc1ccc(CC(=O)Nc2cc(S(=O)(=O)N3CCCCC3)ccc2N2CCN(C)CC2)cc1`, 103% (inactive). For `CCC1=Nc2cc(C(=O)NCCN3CCCC3)ccc2Sc2ccc(C)cc21` the value was 155% (active); for `Cc1ccccc1C(OCC(O)CN1CCCCC1CCO)c1ccccc1` (stereo not drawn), 121% (inactive).

For the compound `CN(C)CCCN(C(=O)c1ccc(S(=O)(=O)N2CCCc3ccccc32)cc1)c1nc2ccc(F)cc2s1`, the binding response (% of control) is 232% (active). Then `Cc1cccc(Nc2nc(NCCO)nc(N3CCCC3)n2)c1`, with 109% (inactive); and `COc1cc(OC)c(C(=O)NCc2ccc3c(c2)OCO3)cc1OC`, with 102% (inactive). For `CCc1ccc(-c2nn(-c3ccccc3)cc2CSC(=N)N)cc1` the value was 140% (active); for `COc1ccc(S(=O)(=O)N2CCC(C(=O)NCCC(=O)NCc3cccc(OC)c3)CC2)cc1`, 104% (inactive); for `CN(C)CC(O)COc1ccc(C(C)(C)c2ccc(OCC(O)CN(C)C)cc2)cc1` (stereo not drawn), 225% (active). Then `O=C(NCc1ccco1)/C(=C\c1cccc([N+](=O)[O-])c1)NC(=O)c1ccco1`, with 101% (inactive); and `CN1CCN(CCNC(=O)Nc2ccc([N+](=O)[O-])cc2)CC1`, with 105% (inactive). For `CN(Cc1ccccc1)C(=O)COc1ccccc1`, the binding response (% of control) is 106% (inactive). For `N#C[C@]1(S(=O)(=O)c2ccccc2)C[C@@H]2ON=C(c3cccc(Br)c3)[C@@H]2C1`, the binding response (% of control) was 91% (inactive). For `O=C(NCCCN1CCN(c2ccc(F)cc2)CC1)Nc1ccc([N+](=O)[O-])cc1` the value was 140% (active); for `CCCCN(CCCC)CCNC(=O)CN1C(=O)COc2ccc(S(=O)(=O)N3CCOCC3)cc21`, 103% (inactive); for `C=CC1=C(C(=O)O)N2C(=O)[C@@H](NC(=O)/C(=N/OCC(=O)O)c3csc(N)n3)[C@H]2SC1`, 98% (inactive).

`Cc1ccc(S(=O)(=O)N2CCN(C(=O)CSc3cc(C)ccc3C)CC2)c(C)c1`: the binding response (% of control) is 104% (inactive). Then `CCN(CC)CCN1C(=O)C2C(C(=O)Nc3ccc(Br)cc3)C3C=CC2(O3)C1C(=O)NC1CCCCC1` (stereo not drawn), with 106% (inactive); and `CCCCc1nnc(NC(=O)CSc2nc(C)cc(=O)[nH]2)s1`, with 99% (inactive). Then `COc1cc(NC(=O)C2=CC(c3ccc(C)cc3)=NS(=O)(=O)N2C)cc(OC)c1OC`, with 105% (inactive); and `Oc1c(C=Nc2cccc3nsnc23)ccc2ccccc12`, with 31% [inhibitor] (active).
